From PubChem
TWEAK Fn14 block – inhibitors of TWEAK-Fn14 interaction signaling; TWEAK-stimulated Fn14 reporter cells, luciferase luminescence, 8 h; inhibition, % at 10 µM; 2% of 360,000 active; AID 1159606; in the data active = inhibition above about 50%
Platelet DG rel – platelet dense granule release activity. inhibition, %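 (compounds screened at 7.5 µM in platelet-rich plasma)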. human platelet-rich plasma, SFLLRN dense granule ATP release, luminescence. 0.22% of 300,000 active;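 active = mean replicate score, as percent of positive control, at or above 50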
TROY NFkB inh – blocks TROY-dependent signaling in reporter cells | Q293 LMP1-TROYcd NF-kB luciferase reporter, 4 h | inhibition, % at 10 µM | 0.98% of 360,000 active;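 active = compounds whose plate-normalised and pattern-corrected inhibition of the luciferase reporter signal at the single screening dose is 50% or more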
PPC-1+TRAIL kill – compounds killing PPC-1 cancer cells with TRAIL present (potentiator screen, no TRAIL-free arm); PPC-1 cells + TRAIL, ATPLite viability luminescence; cell killing (% activity), % at 4 µM or 5 µM; 0.41% of 220,000 active; AID 1443;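 active = cell killing above 50% in the first pass at 4 µM, then a duplicate retest at 5 µM averaging 50% or more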
HSP90 refold inh – inhibitors of HSP90 luciferase refolding in rabbit reticulocyte lysate | luciferase refolding luminescence, 3 h | inhibition, % at 5.6 µM | 0.91% of 290,000 active | AID 1789;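 active = inhibition above the screen-wide mean plus 3 SD, computed separately per campaign, cut at about 16% in these data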;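 note: inhibitors lower the luminescence because luciferase stays unfolded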
C8 TRAIL sens – sensitizes caspase-8 expressing cells to TRAIL; NB7+C8 cells + TRAIL, ATPlite viability luminescence; inhibition (viability loss, TRAIL sensitization), % at 10 µM; 1% of 360,000 active;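 active = compounds causing at least 50% loss of cell viability in the single-dose screen, relative to plate controls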
Large screens that a line does not name were inactive; ! = not active in a repeat. In the library only some 3.5% were active in any assay of this set; here they are far more common.

Oc1ccc(/C=N/Nc2cccc(Cl)n2)c(O)c1	Platelet DG rel 50.3 (no result: PPC-1+TRAIL kill)
COCCSc1nnc(NS(=O)(=O)c2ccc(C)cc2)s1	TROY NFkB inh 53.6
Cc1nc2nc(SCC(=O)NCCCN3CCCC3)nn2c(C)c1Cc1ccccc1Cl	none (no result: PPC-1+TRAIL kill)
Cc1ccc(CSCc2nc3ccccc3[nH]2)cc1	none (no result: PPC-1+TRAIL kill)
CC(=O)c1cccc2c(O)c(C3=Nc4ccccc4C3=O)[nH]c12	TROY NFkB inh 54
O=C(CN1CCN(S(=O)(=O)/C=C/c2ccccc2)CC1)Nc1ccccc1N1CCOCC1	none
Cc1sc2ncnc(Sc3nnnn3-c3ccc(Cl)cc3)c2c1C	TWEAK Fn14 block 101.7, TROY NFkB inh 65.4
CCCOc1ccc(F)cc1-c1cc(C(=O)Nc2ccc(OC)nc2)[nH]n1	none (no result: Platelet DG rel, PPC-1+TRAIL kill, HSP90 refold inh)
COc1ccc2nc(C)cc(N/N=C/c3ccc(F)cc3)c2c1	C8 TRAIL sens 93 (no result: PPC-1+TRAIL kill)
Cc1cccc(/C=C/C(=O)c2ccc([N+](=O)[O-])o2)c1	TWEAK Fn14 block 61.4 (no result: PPC-1+TRAIL kill, HSP90 refold inh)
COc1ccccc1NC(=S)N1CCCc2ccccc21	TWEAK Fn14 block 65.7, TROY NFkB inh 53.9
COc1cc(N(C)C)ccc1C=c1c2ccccc2n2c1cc(-c1ccccc1)[n+]2C	TWEAK Fn14 block 87.9, TROY NFkB inh 57.5, C8 TRAIL sens 54.0 (no result: Platelet DG rel, PPC-1+TRAIL kill, HSP90 refold inh)
Cc1nnnn1/C(=C\c1ccccc1)C(=O)OCC(=O)NC1CCCCC1	TWEAK Fn14 block 57 (no result: PPC-1+TRAIL kill, HSP90 refold inh)
COc1cccc(C=NNC(=O)c2ccncc2)c1O	none (no result: Platelet DG rel, PPC-1+TRAIL kill, HSP90 refold inh)
c1ccc(COc2cccc(CN3CCCCC3)c2)cc1	TWEAK Fn14 block 103 (no result: PPC-1+TRAIL kill)
Cn1nc([N+](=O)[O-])nc1Sc1nnc(-c2ccccc2)o1	TWEAK Fn14 block 68.6
CCn1c(C(=O)N2CCC(C(=O)NCCCSC3CCCCC3)CC2)cc2sccc21	Platelet DG rel 69
CCN1CCN(c2ccc(S(=O)(=O)N3CCOCC3)cc2NC(=O)/C=C/c2ccc([N+](=O)[O-])cc2)CC1	C8 TRAIL sens 53.5 (no result: PPC-1+TRAIL kill, HSP90 refold inh)
CCC(=O)Nc1ccc2c(c1)OC[C@@H](C)N(C(=O)c1ccccn1)C[C@@H](C)[C@@H](OC)CN(C)C2=O	none (no result: TWEAK Fn14 block, Platelet DG rel, TROY NFkB inh, PPC-1+TRAIL kill, HSP90 refold inh)
CCN(CC(=O)Nc1ccc2c(c1)OCCO2)C(=O)COc1cc(C)ccc1Cl	TWEAK Fn14 block 87 (no result: PPC-1+TRAIL kill, HSP90 refold inh)
O=C(/C=C/c1cccc([N+](=O)[O-])c1)c1ccco1	none (no result: PPC-1+TRAIL kill)
N#CC1=C(SCC(=O)Nc2ccc(C(=O)O)cc2)NC(=O)CC1c1ccco1 (centres undefined)	TWEAK Fn14 block 97.9
O=C(N/N=C/c1ccccn1)c1cc(-c2ccc(Br)cc2)nc2ccccc12	TWEAK Fn14 block 100
O=[N+]([O-])c1cc(C(F)(F)F)cc([N+](=O)[O-])c1NCCNC(=S)Nc1ccc(Cl)c(Cl)c1	TROY NFkB inh 58
NCc1csc(Nc2ccc(C(=O)c3ccccc3)cc2)n1	none (no result: Platelet DG rel, PPC-1+TRAIL kill, HSP90 refold inh)
COc1c(S(=O)(=O)N2CCCCC2)ccc2c(S(=O)(=O)N3CCCCC3)cccc12	TWEAK Fn14 block 64 (no result: Platelet DG rel, PPC-1+TRAIL kill)
Cc1ccc(/C=C2/CNC/C(=C/c3ccc(C)cc3)C2=O)cc1	TWEAK Fn14 block 104 (no result: Platelet DG rel, PPC-1+TRAIL kill, HSP90 refold inh)
CC1CN(c2ccccn2)C(C)CN1C(=S)Nc1ccccc1 (centres undefined)	none (no result: Platelet DG rel, PPC-1+TRAIL kill, HSP90 refold inh)
COC(=O)C1=C(C)N(Cc2ccccc2)C(=NCC(C)C)N[C@H]1c1cccc(F)c1	none (no result: Platelet DG rel, PPC-1+TRAIL kill, HSP90 refold inh)
COc1ccc(/C(N)=N/OC(=O)c2ccc3c(c2)OCO3)cc1OC	C8 TRAIL sens 82
COc1cc(-c2noc(CCC(=O)NC3CCCCC3)n2)cc(OC)c1OC	none (no result: PPC-1+TRAIL kill)
CN(C)C(=O)c1ccc(NC(=O)COC(=O)CCN=C2NS(=O)(=O)c3ccccc32)cc1	none (no result: Platelet DG rel, PPC-1+TRAIL kill, HSP90 refold inh)
Cc1cc(Cl)c(S(=O)(=O)N2CCN(c3ccccn3)CC2)cc1OCC(=O)NC1CCCCC1	TWEAK Fn14 block 63, Platelet DG rel inconclusive, TROY NFkB inh 53
Cc1cc(C(=O)COC(=O)C2=NNC(=O)CC2)c(C)n1-c1ccccc1	TROY NFkB inh 57
CCCCN1CC(N2CCCCC2)CS1(=O)=O (centres undefined)	none (no result: Platelet DG rel, PPC-1+TRAIL kill, HSP90 refold inh)
CC(C)=CCOc1ccc([C@@H]2COc3c(ccc4c3C=CC(C)(C)O4)C2)c(O)c1	none (no result: PPC-1+TRAIL kill, HSP90 refold inh)
O=C(CNC(=O)c1ccccc1)N/N=C/c1cc(Br)ccc1O	none
COc1ccc(NC(=O)CNC(=O)c2nn(-c3ccc(OC)cc3OC)c(=O)c3ccccc23)c(OC)c1	none (no result: PPC-1+TRAIL kill)
COC(=O)c1ccccc1NC(=O)c1cc(-c2ccc(O)cc2)on1	C8 TRAIL sens 51
COc1cccc(OC)c1Nc1nc(C)nc2c1nnn2Cc1ccccc1Cl	none
Cc1ccc(-c2nnc(SCC(=O)N/N=C/c3ccccc3C(=O)O)n2-c2ccc(C)cc2)cc1	TWEAK Fn14 block 92
CC(NC(=O)OC(C)(C)C)C(=O)Oc1cc2oc(=O)cc(-c3ccccc3)c2cc1Cl (centres undefined)	TWEAK Fn14 block 71.3
NC(=O)C1=C(c2ccccc2)c2ccccc2C1=O	none (no result: Platelet DG rel, PPC-1+TRAIL kill, HSP90 refold inh)
C/C(Cn1nnc([N+](=O)[O-])n1)=N\NC(=O)c1ccc(O)cc1O	none
Cc1ccccc1OCCC(=O)OCC(=O)NC(=O)c1ccccc1	none (no result: PPC-1+TRAIL kill, HSP90 refold inh)
O=C(CSc1nnc(-c2ccc(Cl)cc2)n1-c1ccc(Cl)cc1)N/N=C/c1ccccc1C(=O)O	none (no result: TWEAK Fn14 block, TROY NFkB inh, C8 TRAIL sens)
CC(C)CCNC(=O)c1ccc(NC(=O)C2=CSCCO2)cc1	none (no result: PPC-1+TRAIL kill)
C/C(CC(=O)Nc1cc(Cl)ccc1C)=N\NC(=O)C(=O)N1CCCC1	none (no result: PPC-1+TRAIL kill)
COc1cccc2c1C(=O)c1c(O)c3c(c(O)c1C2=O)C[C@@](O)(C(=O)CO)C[C@@H]3O[C@H]1C[C@H](N)[C@H](O)[C@H](C)O1	TWEAK Fn14 block 87, PPC-1+TRAIL kill 54, C8 TRAIL sens 62
COc1ccc(-c2cn3cc(Cl)ccc3n2)cc1OC	none
COC(=O)C1=C(C(=O)OC)[C@@H]2N(Cc3ccccc3)c3ccccc3[C@@]23C[C@@H](C(=O)OC)N(C(=O)c2cccs2)C3=N1	TWEAK Fn14 block 61.3, C8 TRAIL sens 54.2 (no result: HSP90 refold inh)
COc1ccc(/C(O)=C2/C(=O)C(=O)N(c3ccccn3)C2c2ccc(C(C)C)cc2)cc1 (centres undefined)	none (no result: PPC-1+TRAIL kill)
CCCS(=O)(=O)NC(=O)C1(C)CCN(C(=O)c2cc(C(C)(C)C)nn2C)C1 (centres undefined)	none (no result: Platelet DG rel, PPC-1+TRAIL kill, HSP90 refold inh)
CCN1CCN(C(=O)N2CCOCC2)CC1	none
CN(Cc1ccccc1)c1ncnc(N)c1[N+](=O)[O-]	none
O=C(CSc1nc2ccccc2c(=O)n1-c1ccc(F)cc1)NC1CCS(=O)(=O)C1 (centres undefined)	none (no result: Platelet DG rel, PPC-1+TRAIL kill, HSP90 refold inh)
C=C1CC(Cn2cc(Br)c(=O)[nH]c2=O)(c2ccc(-c3ccccc3)cc2)OC1=O (centres undefined)	TWEAK Fn14 block 83, C8 TRAIL sens 94 (no result: Platelet DG rel, PPC-1+TRAIL kill, HSP90 refold inh)
O=S(=O)(c1ccc(F)cc1F)N1CCN(CCO)CC1	none (no result: Platelet DG rel, PPC-1+TRAIL kill, HSP90 refold inh)
COc1ccc(S(=O)Cc2ccc(C(=O)N3CCN(C(=O)c4ccco4)CC3)o2)cc1 (centres undefined)	none (no result: PPC-1+TRAIL kill)
O=C(CC1(O)C(=O)N(CCc2ccccc2)c2ccccc21)c1ccco1 (centres undefined)	TWEAK Fn14 block 86 (no result: TROY NFkB inh)
Oc1ccccc1-c1nc(NC2CCCC2)c2ccccc2n1	TROY NFkB inh 60 (no result: PPC-1+TRAIL kill)
Cc1cccc(NC(=O)NCC2CCN(c3ccc(S(=O)(=O)N4CCOCC4)cc3)CC2)c1	TROY NFkB inh 54.1 (no result: PPC-1+TRAIL kill)
CSCCC(NC(=O)OC(C)(C)C)C(=O)Oc1ccc2c(=O)c(-c3ccc4c(c3)OCCO4)coc2c1 (centres undefined)	C8 TRAIL sens 56 (no result: Platelet DG rel)
COC(=O)[C@H](CC(C)C)NC(=O)Cn1cnc2c(OCc3ccccc3)ncnc21	none (no result: Platelet DG rel, PPC-1+TRAIL kill, HSP90 refold inh)
Cc1nnc(C)n1/N=C/c1ccc2c(c1)OCCO2	none
Cc1ccc(S(=O)(=O)NCC(=O)OC(C)C(=O)NCc2ccc3c(c2)OCO3)cc1 (centres undefined)	none (no result: Platelet DG rel, PPC-1+TRAIL kill, HSP90 refold inh)
Cn1c(SC2=CS(=O)(=O)c3ccccc32)nc2ccccc21	TWEAK Fn14 block 88, TROY NFkB inh 56
Cc1ccc(S(=O)(=O)N2CCC(C(=O)N3CCN(c4ccccn4)CC3)CC2)cc1	TWEAK Fn14 block 75.5 (no result: PPC-1+TRAIL kill)
N/C(=N\OC(=O)C1CC1)c1ccc([N+](=O)[O-])s1	none
O=C(CSCC(=O)N1CCCCC1)Nc1nc(-c2ccc(Cl)s2)cs1	TWEAK Fn14 block 69
